Reference: PubChem BioAssay
Records with an inconclusive call do not appear. The source made the active and inactive calls.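 The calls were made as follows, unless noted: active = inhibition above the screen-wide mean plus 3 SD, about 51%; inactive = the rest.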

How the values were obtained:
[1] = yeast TOR pathway RPL19A-GFP modulators, primary screen, cell-based, S. cerevisiae, multiplex flow cytometry (AID 1862; in the data active = percent of DMSO control GFP below about 86%;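 also: lower values mimic rapamycin by blocking the RPL19A rise seen in DMSO cells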); settings: S. cerevisiae RPL19A-GFP strain, flow cytometry fluorescence, 3 h; at 10 µM; stronger effect = lower value
[2] = modulators of MEP2-GFP levels in yeast, primary screen, S. cerevisiae, multiplex flow cytometry (AID 1867;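 active = GFP response, as percent of the DMSO control, above the screen-wide mean plus 3 SD, about 139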;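 also: median GFP channel fluorescence of barcode-gated MEP2-GFP cells measured by flow cytometry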); settings: S. cerevisiae MEP2-GFP strain, 3 h, at 10 µM, stronger effect = higher value, 100% means same as DMSO wells
[3] = modulators of CIT2-GFP expression in yeast, primary screen, S. cerevisiae, GFP fusion, multiplex flow cytometry (AID 1870;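 active = percent response above a set limit, the screen-wide mean plus 3 SD, cut at about 130% in these data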;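 also: barcoded CIT2-GFP strain pooled with four other GFP strains with rapamycin as positive control; median GFP fluorescence per well over plate mean of DMSO wells so 100% = DMSO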); settings: 3 h, at 10 µM, stronger effect = higher value
[4] = modulators of LAP4-GFP expression in yeast, primary screen, S. cerevisiae, multiplex flow cytometry (AID 1873;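 active = GFP signal, as percent of the solvent control, above the screen mean plus 3 SD, about 149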); settings: 3 h, at 10 µM, stronger effect = higher value
[5] = modulators of AGP1-GFP expression in yeast TOR pathway, primary screen, cell-based, multiplex flow cytometry, S. cerevisiae (AID 1887;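 active = GFP signal above the screen-wide mean plus 3 SD, that is over about 124.5% of the solvent control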;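 also: AGP1-GFP fusion strain of S. cerevisiae within a five-strain barcoded multiplex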); settings: 3 h, at 10 µM, stronger effect = higher value
[6] = inhibitors of CD8+ T cell-vesicle binding, pilot screen, LFA-1/ICAM-1 modulator project, MLPCN validation set, flow cytometry (AID 2523;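 active = response below a set limit, under 55% cells CD8-positive and vesicle-bound, and CD8 cells' 90th-percentile brightness under 279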;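 as to vesicle binding response: mean PE anti-B7-1 fluorescence of CD8+ cells relative to row control; 100% = QL9-loaded vesicles with DMSO vehicle in the same plate row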); settings: 2C mouse CD8+ T cells, at 7 µM, stronger effect = lower value; double positive events: measured here: CD8+/vesicle+ event percentage
[7] = target: Integrin beta-1 (Homo sapiens) + Integrin alpha-4 (Homo sapiens) (UniProt P13612+P05556); experiment: inhibition of HUTS-21 binding to VLA-4, pilot screen, VLA-4 allosteric modulator project, U937 cells, HUTS-21 mAb, flow cytometry, validation set (AID 2674;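 active = inhibition above 50%, about 3 SD of the validation set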;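 also: antibody binding induced by the VLA-4 ligand LDV present at three times its Kd; 0% = LDV ligand with antibody and no compound and 100% = antibody without LDV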); settings: HUTS-21 LIBS mAb binding, at 6.7 µM, stronger effect = higher value, binding induced by LDV ligand
Sequence of Integrin beta-1 (Homo sapiens) + Integrin alpha-4 (Homo sapiens) (P05556 whole entry, looked up): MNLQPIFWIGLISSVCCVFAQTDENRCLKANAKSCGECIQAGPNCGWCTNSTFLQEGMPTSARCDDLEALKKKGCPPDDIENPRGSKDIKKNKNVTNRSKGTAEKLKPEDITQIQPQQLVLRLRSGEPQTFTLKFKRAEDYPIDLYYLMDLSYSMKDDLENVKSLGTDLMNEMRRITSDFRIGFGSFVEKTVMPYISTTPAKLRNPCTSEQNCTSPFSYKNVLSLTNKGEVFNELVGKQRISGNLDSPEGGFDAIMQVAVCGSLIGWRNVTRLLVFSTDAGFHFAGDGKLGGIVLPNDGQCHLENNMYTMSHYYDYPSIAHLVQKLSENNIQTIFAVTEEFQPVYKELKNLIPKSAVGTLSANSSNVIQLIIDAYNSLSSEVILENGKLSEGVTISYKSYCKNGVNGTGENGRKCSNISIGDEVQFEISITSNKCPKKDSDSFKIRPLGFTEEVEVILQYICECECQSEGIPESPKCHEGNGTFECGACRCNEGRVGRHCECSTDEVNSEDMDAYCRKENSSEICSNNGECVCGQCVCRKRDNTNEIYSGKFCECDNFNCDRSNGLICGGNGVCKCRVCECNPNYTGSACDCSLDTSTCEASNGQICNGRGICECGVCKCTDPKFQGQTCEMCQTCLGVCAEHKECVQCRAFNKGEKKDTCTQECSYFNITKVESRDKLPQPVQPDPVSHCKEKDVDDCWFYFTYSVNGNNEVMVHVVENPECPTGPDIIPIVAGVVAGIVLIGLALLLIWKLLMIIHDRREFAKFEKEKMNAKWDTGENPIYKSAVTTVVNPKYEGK
Sequence of Integrin beta-1 (Homo sapiens) + Integrin alpha-4 (Homo sapiens) (P13612 whole entry, looked up): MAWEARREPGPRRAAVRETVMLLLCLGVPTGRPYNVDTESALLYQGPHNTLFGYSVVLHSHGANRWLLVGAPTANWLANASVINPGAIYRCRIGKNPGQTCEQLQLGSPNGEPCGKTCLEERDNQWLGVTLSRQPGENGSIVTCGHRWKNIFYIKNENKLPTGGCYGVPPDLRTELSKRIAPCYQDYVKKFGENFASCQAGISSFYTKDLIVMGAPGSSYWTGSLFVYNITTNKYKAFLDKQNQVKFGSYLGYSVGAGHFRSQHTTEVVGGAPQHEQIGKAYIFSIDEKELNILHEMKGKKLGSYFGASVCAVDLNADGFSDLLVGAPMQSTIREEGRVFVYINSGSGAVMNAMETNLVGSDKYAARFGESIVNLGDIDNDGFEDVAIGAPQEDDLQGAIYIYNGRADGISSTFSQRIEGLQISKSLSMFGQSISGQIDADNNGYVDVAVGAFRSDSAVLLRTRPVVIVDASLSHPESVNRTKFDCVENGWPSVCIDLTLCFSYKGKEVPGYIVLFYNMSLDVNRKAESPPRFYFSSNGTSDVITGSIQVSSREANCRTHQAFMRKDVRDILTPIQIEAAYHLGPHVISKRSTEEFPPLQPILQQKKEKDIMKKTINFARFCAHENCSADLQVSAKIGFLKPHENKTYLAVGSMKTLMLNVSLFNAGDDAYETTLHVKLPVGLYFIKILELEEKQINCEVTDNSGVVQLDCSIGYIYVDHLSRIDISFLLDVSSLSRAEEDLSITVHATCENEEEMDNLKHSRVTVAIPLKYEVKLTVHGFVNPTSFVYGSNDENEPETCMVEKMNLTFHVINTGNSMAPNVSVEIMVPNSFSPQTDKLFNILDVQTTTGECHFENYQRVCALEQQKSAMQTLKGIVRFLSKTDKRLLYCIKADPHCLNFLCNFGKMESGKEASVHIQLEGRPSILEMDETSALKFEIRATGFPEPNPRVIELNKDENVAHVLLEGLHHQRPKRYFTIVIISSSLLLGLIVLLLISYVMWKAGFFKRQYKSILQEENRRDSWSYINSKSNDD

[8] = superoxide lowering in aged yeast cells, pilot screen, validation compound set (AID 2706;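 active = superoxide response below 65% of plate, a cut near 3 SD across the whole screen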;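 also: yeast exposed to compound for one week at 30 degrees C before staining; 100% = mean of all compound wells on the same plate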); settings: S. cerevisiae aging, superoxide DHE fluorescence; at 10 µM; stronger effect = lower value
[9] = target: Beta-adrenergic receptor kinase 1 (Homo sapiens) (UniProt P25098); experiment: GRK2 binders displacing RNA aptamer, biochemical, validation, human GRK2, bead flow cytometry (AID 488806;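 active = aptamer binding inhibition above 30%, about 3 SD of noise from non-fluorescent compounds; inactive = inhibition at or below 30%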); settings: bead-bound GRK2, FAM-aptamer displacement, at 10 µM, stronger effect = higher value
Sequence of Beta-adrenergic receptor kinase 1 (Homo sapiens) (P25098 whole entry, looked up): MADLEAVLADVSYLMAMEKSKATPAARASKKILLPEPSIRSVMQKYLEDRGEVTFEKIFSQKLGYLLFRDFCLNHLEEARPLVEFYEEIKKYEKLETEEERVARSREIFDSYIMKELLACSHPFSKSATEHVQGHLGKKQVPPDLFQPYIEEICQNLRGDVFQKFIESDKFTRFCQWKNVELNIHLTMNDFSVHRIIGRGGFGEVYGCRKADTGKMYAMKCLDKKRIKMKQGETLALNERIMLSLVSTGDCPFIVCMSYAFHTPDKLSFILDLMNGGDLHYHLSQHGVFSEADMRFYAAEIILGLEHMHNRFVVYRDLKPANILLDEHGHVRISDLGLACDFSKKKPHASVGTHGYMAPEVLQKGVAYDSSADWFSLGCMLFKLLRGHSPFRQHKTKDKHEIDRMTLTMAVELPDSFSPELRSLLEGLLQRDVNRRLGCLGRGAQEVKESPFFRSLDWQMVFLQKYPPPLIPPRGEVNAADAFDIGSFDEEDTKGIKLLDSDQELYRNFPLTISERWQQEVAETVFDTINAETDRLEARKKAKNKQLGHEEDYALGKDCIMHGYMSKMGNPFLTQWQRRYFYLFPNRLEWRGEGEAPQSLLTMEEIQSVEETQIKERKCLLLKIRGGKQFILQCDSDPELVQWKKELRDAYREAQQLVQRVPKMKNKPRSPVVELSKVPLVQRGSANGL

[10] = target: Beta-2 adrenergic receptor (Homo sapiens) (UniProt P07550); experiment: beta2AR agonists driving receptor internalization, pilot screen, cell-based, FAP fluorogen, flow cytometry, validation set (AID 504459;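 active = percent response above 42, roughly 3 SD of non-fluorescent test compounds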;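 also: agonist-driven loss of surface beta2AR via internalization measured by FAP dye flow cytometry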); settings: Am2.2-beta2AR cells, FAP surface receptor flow cytometry; at 10 µM; stronger effect = higher value
Sequence of Beta-2 adrenergic receptor (Homo sapiens) (P07550 whole entry, looked up): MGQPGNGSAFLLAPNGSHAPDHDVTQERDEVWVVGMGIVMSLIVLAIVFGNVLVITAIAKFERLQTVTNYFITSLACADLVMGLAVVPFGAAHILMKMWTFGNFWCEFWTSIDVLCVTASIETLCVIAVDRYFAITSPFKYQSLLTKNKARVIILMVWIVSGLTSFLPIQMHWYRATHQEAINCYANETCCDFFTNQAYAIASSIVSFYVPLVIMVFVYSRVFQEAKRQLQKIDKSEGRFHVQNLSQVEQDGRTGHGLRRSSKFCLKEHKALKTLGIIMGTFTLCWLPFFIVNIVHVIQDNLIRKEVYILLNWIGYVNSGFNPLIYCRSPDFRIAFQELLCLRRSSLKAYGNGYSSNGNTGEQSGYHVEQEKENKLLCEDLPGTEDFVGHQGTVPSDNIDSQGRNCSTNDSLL

[11] = target: AP-2 complex subunit beta (Homo sapiens) (UniProt P63010); experiment: inhibitors of arrestin peptide binding to AP2, pilot screen, biochemical, validation set, GST-AP2 beads, flow cytometry (AID 504541;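 active = inhibition above 54%, about 3 SD of non-fluorescent compounds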;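 also: AP2 carries R879A mutation and is captured from E. coli lysate; bead-bound FITC arrestin peptide fluorescence measuring arrestin peptide binding to AP2; 0% = DMSO wells and 100% = excess unlabeled arrestin peptide control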); settings: FITC arrestin peptide, at 10 µM, stronger effect = higher value, AP2 beta2 appendage fragment, R879A mutant
Sequence of AP-2 complex subunit beta (Homo sapiens) (P63010 whole entry, looked up, the tested form may be a part, one chain of several): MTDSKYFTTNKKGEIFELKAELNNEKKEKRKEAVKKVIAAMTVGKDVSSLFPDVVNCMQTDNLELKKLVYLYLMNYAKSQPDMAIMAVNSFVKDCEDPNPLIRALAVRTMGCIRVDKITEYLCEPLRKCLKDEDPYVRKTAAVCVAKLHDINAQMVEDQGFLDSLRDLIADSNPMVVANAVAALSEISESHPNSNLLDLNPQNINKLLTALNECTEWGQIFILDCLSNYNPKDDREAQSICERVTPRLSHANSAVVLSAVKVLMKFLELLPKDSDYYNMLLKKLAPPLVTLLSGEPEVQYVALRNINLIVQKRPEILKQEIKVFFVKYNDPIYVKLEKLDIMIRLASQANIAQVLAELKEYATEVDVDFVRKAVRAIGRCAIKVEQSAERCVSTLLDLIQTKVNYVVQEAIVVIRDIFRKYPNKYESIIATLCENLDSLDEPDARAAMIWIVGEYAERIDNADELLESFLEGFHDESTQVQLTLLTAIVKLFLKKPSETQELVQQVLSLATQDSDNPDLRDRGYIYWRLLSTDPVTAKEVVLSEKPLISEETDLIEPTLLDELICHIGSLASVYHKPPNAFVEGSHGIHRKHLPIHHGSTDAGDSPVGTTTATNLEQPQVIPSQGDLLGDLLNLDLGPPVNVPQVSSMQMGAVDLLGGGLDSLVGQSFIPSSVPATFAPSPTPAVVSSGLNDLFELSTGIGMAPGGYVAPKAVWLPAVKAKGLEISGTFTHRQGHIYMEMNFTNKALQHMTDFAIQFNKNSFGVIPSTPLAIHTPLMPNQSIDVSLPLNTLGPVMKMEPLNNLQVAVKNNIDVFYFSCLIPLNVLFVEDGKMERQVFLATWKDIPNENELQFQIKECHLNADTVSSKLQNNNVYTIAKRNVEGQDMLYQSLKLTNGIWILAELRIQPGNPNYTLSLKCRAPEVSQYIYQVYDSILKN

[12] = yeast V-ATPase proton transport modulators, S. cerevisiae, pHLuorin, HTS validation (AID 504600; in the data active = response above about 15%;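 also: plate controls were DMSO for no effect and reference compound for full effect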); settings: S. cerevisiae pHLuorin cytosolic pH, at 10 µM, stronger effect = higher value
[13] = tested on: anti-desmoglein-3 scFv antibody binding to human DSG3; experiment: inhibitors of anti-DSG3 scFv binding to DSG3, pilot screen, biochemical, validation compound set, bead-based, flow cytometry (AID 588368;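 active = binding below the plate cutoff, the plate median minus 3 SD, with a reading above zero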;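 also: signal is the median channel fluorescence of bead-bound GFP antibody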); settings: Protein G beads, DSG3-Fc, scFv-GFP binding, at 10 µM, stronger effect = lower value
[14] = inhibitors of fungal efflux pumps CDR1, CDR2, MDR1, pilot screen, validation compound set, multiplex, phenotypic (AID 588506;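 active = efflux inhibition above 0.42, the validation set average plus 4 SD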;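 also: Nile Red retained in cells so higher fluorescence means more efflux inhibition; 0 = negative control wells and 1 = enniatin B 25 µM full block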); settings: S. cerevisiae pump-expressing triplex, Nile Red efflux flow cytometry; at 10 µM; stronger effect = higher value; the pumps come from Candida albicans
[15] = target: ATP-binding cassette sub-family B member 6 (Homo sapiens) (UniProt Q9NP58); experiment: ABCB6 transporter inhibitors, pilot screen, K562-ABCB6 cells, flow cytometry, validation set (AID 588550); settings: K562-ABCB6 porphyrin accumulation, 1 h, at 10 µM, stronger effect = higher value;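 also: 0% = DMSO wells and 100% = benzethonium chloride 70 µM positive control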
Sequence of ATP-binding cassette sub-family B member 6 (Homo sapiens) (Q9NP58 whole entry, looked up): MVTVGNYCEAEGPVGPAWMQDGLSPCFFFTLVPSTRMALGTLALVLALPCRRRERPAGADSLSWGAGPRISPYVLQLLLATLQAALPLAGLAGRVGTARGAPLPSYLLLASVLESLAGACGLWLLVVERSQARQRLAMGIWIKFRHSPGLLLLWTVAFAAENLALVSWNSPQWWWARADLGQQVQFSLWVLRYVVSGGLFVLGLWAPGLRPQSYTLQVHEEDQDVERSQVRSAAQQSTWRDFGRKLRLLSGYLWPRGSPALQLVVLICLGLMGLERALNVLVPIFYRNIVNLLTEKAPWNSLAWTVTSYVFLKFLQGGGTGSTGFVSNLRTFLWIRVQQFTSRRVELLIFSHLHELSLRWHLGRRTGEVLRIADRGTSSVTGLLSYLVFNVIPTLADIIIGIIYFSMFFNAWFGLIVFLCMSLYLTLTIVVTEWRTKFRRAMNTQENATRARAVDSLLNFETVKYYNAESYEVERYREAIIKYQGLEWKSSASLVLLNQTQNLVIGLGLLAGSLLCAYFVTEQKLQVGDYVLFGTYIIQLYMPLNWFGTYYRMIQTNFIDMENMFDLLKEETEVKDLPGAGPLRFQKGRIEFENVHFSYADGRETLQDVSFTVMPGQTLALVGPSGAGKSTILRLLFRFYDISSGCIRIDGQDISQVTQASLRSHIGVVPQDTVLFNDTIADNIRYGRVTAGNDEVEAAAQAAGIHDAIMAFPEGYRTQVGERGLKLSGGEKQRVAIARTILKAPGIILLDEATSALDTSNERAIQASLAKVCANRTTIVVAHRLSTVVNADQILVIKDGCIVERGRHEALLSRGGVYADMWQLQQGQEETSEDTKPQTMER

[16] = promoters of myeloid differentiation in arrested cells, primary screen, cell-based, GFP/MAC1 double positive, flow cytometry, validation set (AID 588685;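 active = differentiation response of at least 50%, scaled between solvent and reference control, from cells with both markers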;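 also: compound exposure lasts four days before antibody staining and flow analysis; 0% = DMSO wells and 100% = 5 µM fulvestrant positive control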); settings: ER-HoxA9 marrow cells, stronger effect = higher value, normalized: vehicle 0, fulvestrant 100

Structure (SMILES) | percent of DMSO control GFP [1] | GFP response vs DMSO [2] | percent response of DMSO control [3] | GFP response vs DMSO [4] | GFP response, % of DMSO [5] | double positive events [6] [%] | vesicle binding response [6] | inhibition [7] | superoxide response (% of plate) [8] | aptamer binding inhibition [9] | response [10] | inhibition [11] | response [12] | binding (% of control) [13] | efflux inhibition (fraction of control) [14] | inhibition [15] | differentiation response [16]
O=C(Cc1ccccc1[N+](=O)[O-])NCCCN1CCOCC1 | 101% (inactive) | 101% (inactive) | 96.4% (inactive) | 107% (inactive) | 107% (inactive) | 63.1 | 426% (inactive) | -4.52% (inactive) | 113% (inactive) | 1% (inactive) | -20% (inactive) | -4.04% (inactive) | 0.45% (inactive) | 99.9% (inactive) | 0 (inactive) | 2% (inactive) | -5.97% (inactive)
Cc1ccsc1/C=C/C1=NCCCN1C | 106% (inactive) | 104% (inactive) | 112% (inactive) | 103% (inactive) | 118% (inactive) | 67.3 | 168% (inactive) | -34.6% (inactive) | 104% (inactive) | 1% (inactive) | 3.43% (inactive) | -5.94% (inactive) | 1.52% (inactive) | 104% (inactive) | -0.135 (inactive) | 1% (inactive) | -3.11% (inactive)
CC(C)(S)[C@@H](N)C(=O)O | 97.8% (inactive) | 109% (inactive) | 87.2% (inactive) | 101% (inactive) | 98.9% (inactive) | 62.5 | 177% (inactive) | 0.94% (inactive) | 85% (inactive) | 6% (inactive) | 1.94% (inactive) | -6.4% (inactive) | 0.19% (inactive) | 98.2% (inactive) | 0.08 (inactive) | 5% (inactive) | 7.2% (inactive)
COc1cccc(OCC(O)CO)c1 (stereo not drawn) | 97.6% (inactive) | 91.9% (inactive) | 107% (inactive) | 78.6% (inactive) | 91.6% (inactive) | 58.2 | 160% (inactive) | 0.94% (inactive) | 94.9% (inactive) | 4% (inactive) | 3.25% (inactive) | 11.4% (inactive) | -1.06% (inactive) | 99.9% (inactive) | -0.1 (inactive) | 1% (inactive) | -4% (inactive)
CCOc1ccc2nc(NC(=O)NC3CCCCC3)sc2c1 | 104% (inactive) | 105% (inactive) | 98.6% (inactive) | 107% (inactive) | 107% (inactive) | 64.2 | 215% (inactive) | -1.09% (inactive) | 89.5% (inactive) | 4% (inactive) | 3.3% (inactive) | 42.2% (inactive) | -7.78% (inactive) | 93.8% (inactive) | 0.8 (active) | -4% (inactive) | -3.11% (inactive)
Cc1ccc2nc(C)c3c(c2c1)OC(C(C)(Cl)Br)C3 (stereo not drawn) | 102% (inactive) | 102% (inactive) | 111% (inactive) | 105% (inactive) | 105% (inactive) | 73 | 278% (inactive) | 6.4% (inactive) | 94.8% (inactive) | 5% (inactive) | 23.5% (inactive) | -1.65% (inactive) | 6.53% (inactive) | 98.4% (inactive) | 0.08 (inactive) | 1% (inactive) | 15.2% (inactive)
N#C/C(=C\c1ccc(O)c(O)c1)C(=O)NCCCc1ccccc1 | 102% (inactive) | 101% (inactive) | 98.3% (inactive) | 108% (inactive) | 116% (inactive) | 62.1 | 206% (inactive) | -13% (inactive) | 93.6% (inactive) | -1% (inactive) | 13.4% (inactive) | 25.2% (inactive) | -4.8% (inactive) | 103% (inactive) | 0.08 (inactive) | -1% (inactive) | 3.88% (inactive)
CCOc1ccc(C(NC(C)=O)c2ccc(OC)c(OC)c2)cc1 (stereo not drawn) | 99.8% (inactive) | 104% (inactive) | 99.3% (inactive) | 101% (inactive) | 100% (inactive) | 58.9 | 28% (inactive) | -20.4% (inactive) | 107% (inactive) | 5% (inactive) | -0.66% (inactive) | -21.1% (inactive) | -0.46% (inactive) | 99.2% (inactive) | -0.63 (inactive) | 8% (inactive) | 0% (inactive)
CC12CCC(C(=O)NNc3ccccc3)(C(=O)C1=O)C2(C)C (stereo not drawn) | 104% (inactive) | 97.4% (inactive) | 102% (inactive) | 94.8% (inactive) | 100% (inactive) | 62 | 217% (inactive) | -30.5% (inactive) | 105% (inactive) | 8% (inactive) | -5.89% (inactive) | 19.1% (inactive) | -0.25% (inactive) | 101% (inactive) | -0.03 (inactive) | -14% (inactive) | 15.2% (inactive)
C[C@@H]1CCC[C@H](C)N1NC(=O)c1ccc(Cl)c(S(N)(=O)=O)c1 | 105% (inactive) | 106% (inactive) | 107% (inactive) | 110% (inactive) | 113% (inactive) | 61.3 | 165% (inactive) | 4.27% (inactive) | 91.8% (inactive) | -2% (inactive) | 6.03% (inactive) | 2.8% (inactive) | 1.78% (inactive) | 105% (inactive) | 0.5 (active) | -5% (inactive) | -8.96% (inactive)
CCCn1c(=O)c2[nH]c(C3CCCC3)nc2n(CCC)c1=O | 92.6% (inactive) | 137% (inactive) | 102% (inactive) | 82.5% (inactive) | 88.7% (inactive) | 62.8 | 193% (inactive) | 0.64% (inactive) | 93.3% (inactive) | 4% (inactive) | -5.24% (inactive) | -0.16% (inactive) | -6.35% (inactive) | 102% (inactive) | -0.13 (inactive) | 7% (inactive) | 2.46% (inactive)
CCN(CCCCOC(=O)c1ccc(OC)c(OC)c1)C(C)Cc1ccc(OC)cc1 (stereo not drawn) | 102% (inactive) | 99.6% (inactive) | 102% (inactive) | 104% (inactive) | 117% (inactive) | 62.7 | 194% (inactive) | 22.7% (inactive) | 103% (inactive) | 4% (inactive) | -26.8% (inactive) | 3.32% (inactive) | 0.12% (inactive) | 103% (inactive) | -0.09 (inactive) | 6% (inactive) | -5.97% (inactive)
Cn1nc(-c2ccc(Cl)cc2)nc2c(=O)n(C)c(=O)nc1-2 | 74.2% (active) | 138% (inactive) | 74.4% (inactive) | 137% (inactive) | 76.7% (inactive) | 62.1 | 215% (inactive) | -12.2% (inactive) | 79.2% (inactive) | 45% (active) | 17.6% (inactive) | -4.09% (inactive) | 59.4% (active) | 108% (inactive) | 0.12 (inactive) | -16% (inactive) | -4.99% (inactive)
COc1ccc(NC(=O)Nc2ccc(C(C)C)cc2)cc1 | 104% (inactive) | 103% (inactive) | 101% (inactive) | 95.9% (inactive) | 88.6% (inactive) | 56.2 | 126% (inactive) | 20.4% (inactive) | 98.7% (inactive) | 7% (inactive) | 2.17% (inactive) | -5.4% (inactive) | -1.78% (inactive) | 97.3% (inactive) | 0.03 (inactive) | -11% (inactive) | 2.74% (inactive)
COc1cc2c(cc1NCc1ccc3c(c1)OCO3)oc1ccccc12 | 99.6% (inactive) | 133% (inactive) | 112% (inactive) | 88% (inactive) | 89.4% (inactive) | 64 | 167% (inactive) | 1.61% (inactive) | 99.1% (inactive) | 0% (inactive) | 4.3% (inactive) | 47.4% (inactive) | 8.06% (inactive) | 103% (inactive) | 0.37 (inactive) | 0% (inactive) | 8.19% (inactive)
Cc1ccc([N+](=O)[O-])cc1NC1OC(CO)C(O)C1O (stereo not drawn) | 102% (inactive) | 105% (inactive) | 104% (inactive) | 120% (inactive) | 109% (inactive) | 56.8 | 186% (inactive) | -16.4% (inactive) | 108% (inactive) | 4% (inactive) | -23% (inactive) | 7.17% (inactive) | 2.59% (inactive) | 103% (inactive) | -0.04 (inactive) | 3% (inactive) | 2.89% (inactive)
CCOC(=O)C1C2C=CC3(CN(c4ccc(Cl)c(F)c4)C(=O)C13)O2 (stereo not drawn) | 100% (inactive) | 99.3% (inactive) | 95.4% (inactive) | 96.6% (inactive) | 94.6% (inactive) | 58.3 | 171% (inactive) | -9.79% (inactive) | 105% (inactive) | 1% (inactive) | 1.75% (inactive) | 36.1% (inactive) | -0.79% (inactive) | 100% (inactive) | 0.33 (inactive) | 2% (inactive) | 12% (inactive)
O=C(OCCN1CCOCC1)c1cccs1 | 104% (inactive) | 98.3% (inactive) | 113% (inactive) | 94.7% (inactive) | 103% (inactive) | 64.9 | 260% (inactive) | -3.57% (inactive) | 88.9% (inactive) | 2% (inactive) | -11.6% (inactive) | -4.4% (inactive) | 0.26% (inactive) | 91.9% (inactive) | 0.02 (inactive) | 1% (inactive) | 0.24% (inactive)
C=CCC1(Cl)C(=O)C(Cl)=C(N2CCOCC2)C1(OC)OC (stereo not drawn) | 101% (inactive) | 94.1% (inactive) | 108% (inactive) | 99.1% (inactive) | 95.2% (inactive) | 59.1 | 167% (inactive) | -4.52% (inactive) | 102% (inactive) | 2% (inactive) | -2.88% (inactive) | -0.19% (inactive) | -0.35% (inactive) | 98.9% (inactive) | -0.21 (inactive) | 8% (inactive) | -4% (inactive)
